Results filed as inconclusive are left out. The source made the active and inactive calls. Unless noted, calls come from the whole dose curve; as a rule, active = well fitted curve in the direction sought with a large enough effect; inconclusive = small, poorly fitted or top-dose-only effect, or another doubt; inactive = no such curve, though single readings can be large; an effect the other way counts as inactive or inconclusive. Peptide text beside a SMILES is read from it.

Assay [1] in a line: qHTS assay to identify small molecule inhibitors of chordoma cells - UCH-1 (AID 1259355). Note: % is set by controls: 0 for no effect and ±100 for the full control effect; nearly all actives have a fitted effect of over 55% in size. Summed up: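 800 cells/well, overnight attach; compounds pinned at 15 concs, then auranofin/camptothecin/doxorubicin/rubitecan/topotecan combo added; 48hr 37 C, 5% CO2; CellTiter-Glo, 30min RT, luminescence.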
(In general: qHTS replaces the single test concentration by a dilution series.)

Assay [2] is described as follows: qHTS assay to identify small molecule inhibitors of chordoma cells - UCH-2 (AID 1259356). Note: % is set by controls: 0 for no effect and ±100 for the full control effect.
Assay [3] is described as follows: qHTS profiling for inhibitors of Plasmodium falciparum (3D7) proliferation (AID 743322).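 Note: infected erythrocytes exposed to compound for 72 h before lysis; 100% = DMSO vehicle wells and 0% = 0.29 µM artemisinin.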 As to conditions: P. falciparum 3D7 proliferation; at 28.7 µM (top of the series) unless noted. In short, it runs like this: (§1)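 Parasite DNA was quantified by SYBR Green I fluorescence (ex 485, em 535 nm) after overnight lysis in saponin/Triton buffer at room temperature. Cultures at 0.3% parasitemia and 2.5% hematocrit were first exposed to compound for 72 h at 37 C; signals were normalised to artemisinin (0.29 uM) and vehicle wells.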

Assay [4] is described as follows: qHTS profiling for inhibitors of Plasmodium falciparum (DD2) proliferation (AID 743323; call rule not given here). As to conditions: lower = more inhibition; at 28.7 µM (top of the series) unless noted. Summed up:
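SYBR Green fluorescence (ex 485, em 535 nm) of lysed cultures gives parasite DNA content; wells normalized to artemisinin (0.29 uM) and DMSO controls. Infected red cells: 0.3% parasitemia, 2.5% hematocrit, 72 h, 37 C.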

Assay [5] is described as follows: qHTS profiling for inhibitors of Plasmodium falciparum (HB3) proliferation (AID 743324).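 Note: 100% = DMSO vehicle wells and 0% = artemisinin-treated control wells.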 As to conditions: Plasmodium falciparum HB3 blood-stage proliferation; at 28.7 µM (top of the series) unless noted. Summed up:
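SYBR Green fluorescence (485 ex/535 em) of lysed cultures, incubated overnight at room temperature in the dark, quantifies parasite DNA. Infected erythrocytes at 0.3% parasitemia and 2.5% hematocrit were exposed 72 h; values normalized to DMSO and 0.29 uM artemisinin controls.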

A short description of assay [6]: qHTS profiling of the MIPE4 collection as inhibitors of Plasmodium falciparum (3D7) proliferation (AID 743344; call rule not given here;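 note: scaled between DMSO vehicle wells and 0.29 µM artemisinin as full inhibition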). As to conditions: P. falciparum 3D7 in erythrocytes, SYBR Green DNA fluorescence, 72 h; at 28.5 µM (top of the series) unless noted. In short, it runs like this:
as §1

Assay [7] in a line: qHTS profiling of the MIPE4 collection as inhibitors of Plasmodium falciparum (DD2) proliferation (AID 743345; call rule not given here). The following applies: P. falciparum Dd2 in erythrocytes, SYBR Green DNA, 72 h; at 28.5 µM (top of the series) unless noted. In short, it runs like this:
as §1

A short description of assay [8]: qHTS profiling of the MIPE4 collection as inhibitors of Plasmodium falciparum (DD2) proliferation (Rep 2) (AID 743346; call rule not given here). The following applies: P. falciparum Dd2 in erythrocytes, SYBR Green DNA, 72 h; at 28.5 µM (top of the series) unless noted. In short, it runs like this: as §1
A short description of assay [9]: qHTS profiling of the MIPE4 collection as inhibitors of Plasmodium falciparum (HB3) proliferation (AID 743347; call rule not given here;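 note: plate controls were DMSO vehicle wells for no effect and artemisinin wells for full effect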). As to conditions: P. falciparum HB3 in erythrocytes, SYBR Green DNA, 72 h; at 28.5 µM (top of the series) unless noted. In short, it runs like this: as §1
A short description of assay [10]: P-glycoprotein substrates identified in KB-8-5-11 adenocarcinoma cell line, qHTS therapeutic library screen (AID 1346987). Note: nearly all actives have a fitted effect of over 65% in size. Note: potency is the fitted concentration of half-maximal effect. Summed up: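 Compounds are pinned in dose-response onto KB-8-5-11 cells (500 cells/well, colchicine-free medium) and left 72 h at 37 degree C. CellTiter-Glo luminescence then yields AC50 values.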

On to `CC[N+](CC)(CC)CCC(O)(c1ccccc1)C1CCCCC1` (stereo unspecified), for which the Potency entry in assay [1] and in assay [2] was “inactive” in each case.
Consider `CCCCCCOc1ccc(C(=N)N(CCCC)CCCC)c2ccccc12`, for which the Potency entry in [1] is “inactive”.
For the compound `Clc1cc(Cl)c(OCC#CI)cc1Cl`, the Potency entry in assay [1] and in assay [2] was “inactive” in each case.
As for `CC(=O)N[C@@H](CC(=O)O)C(=O)N[C@@H](CCC(=O)O)C(=O)O` (Ac-Asp-Glu-OH), the Potency entry in assay [1] is “inactive”.
The same measure, in the same setting: next, `CCC(=O)O[C@]1(C(=O)CCl)[C@@H](C)C[C@H]2[C@@H]3C[C@H](F)C4=CC(=O)C=C[C@]4(C)[C@@]3(F)[C@@H](O)C[C@@]21C`: “inactive”.
Take `CC[N+](C)(C)Cc1ccccc1Br`: the Potency result in assay [1] and in [2] was “inactive” in each case.
`CO[C@H]1C[C@H](O[C@H]2[C@H](C)[C@@H](O[C@@H]3O[C@H](C)C[C@H](N(C)C)[C@H]3OC(C)=O)[C@@H](C)C[C@]3(CO3)C(=O)[C@H](C)[C@@H](OC(C)=O)[C@@H](C)[C@@H](C)OC(=O)[C@@H]2C)O[C@@H](C)[C@@H]1OC(C)=O`: the Potency result in assay [1] and in assay [2] was “inactive” each time.
Regarding `CCCC(=O)Nc1ncnc2c1ncn2C1OC2COP(=O)(O)OC2C1OC(=O)CCC` (stereo unspecified), in assay [1], the Potency result was “inactive”.
In the case of `C[C@@H]1CCC2[C@@H](C)[C@@H](O)O[C@@H]3O[C@@]4(C)CC[C@@H]1[C@@]23OO4` (stereo partly specified), the remaining parasite growth % (stronger effect = lower value) in [3] is -0.537%. The activity, percent of control in assay [4] was -0.207%. Besides, the remaining proliferation (% of control), lower = more inhibition in assay [5] is -0.144%. This compound also returned a parasite growth, % of DMSO control in assay [6] of 5.03%. The compound further gave a parasite growth remaining, % of DMSO control (lower = more inhibition) in assay [7] of 6.44%. The compound also returned a parasite growth, % of control (lower = inhibition) in assay [8] of 10.6%. This compound registered a growth, % of control in assay [9] of 6.11%. For the same compound, the Potency entry in assay [1] and in assay [2] was “inactive” each time. The Potency in assay [10] was 10.3 µM (active).
On to `COC(=O)CCC(=O)CN`, for which the Potency result in assay [1] and in [2] was “inactive” throughout.
For the compound `C[C@]12C=CC(=O)N[C@@H]1CC[C@@H]1[C@@H]2CC[C@]2(C)[C@@H](C(=O)Nc3cc(C(F)(F)F)ccc3C(F)(F)F)CC[C@@H]12`, the Potency entry in [1] and in [10] was “inactive” in each case.
